The target in the first experiment is UNC5D. The experiment is described as follows: pooled miR-30 sensor sort-seq; sequence = guide strand. As to conditions: shRNA.
In turn, TTGTCCTACATCATAAGCCTTT yielded a sensor-assay potency score (higher = more potent) of -0.645.
The sequence TTGACAATAATCTTGTCTCATC came in with a sensor-assay potency score (higher = more potent) of -0.801.
In turn, TAAATTAACTTTATGATGCTAC registered a sensor-assay potency score (higher = more potent) of -0.135.
Same read-out and setting: then TTAAAATGTATCAAACATCTAA, with 0.16; and TACATTTGTTTATCAATCCTGA, with -0.0896; and TTTGTGATGACACAGTACCCAC, with -1.26.
In the case of TTAGAAAAAACAACTTTCCGTA, the sensor-assay potency score (higher = more potent) came to 0.101.
Same read-out and setting: then TAGATAACTAGATCAACACGTG, with -0.0609; and TAGATCAACACGTGTCTCCTAG, with 1.06.
The sequence TAACCAACCTCTAAGTAGCTGA came in with a sensor-assay potency score (higher = more potent) of 0.224.

A further experiment addresses UPK1A. Described as above. As to conditions: shRNA.
In the case of TTGGACACCATGTAGTCACGGT, the sensor-assay potency score (higher = more potent) turned out to be 0.419.
The same measure, in the same setting: then TAGAAGGTCAGCATCTGCTTGG, with -0.08; and TCTTGCTCAATCATGACGCGGT, with 0.151.
Still for that read-out and setting: then TATGGTCTCAGCAAACAGGGAC, with -0.387.
As to TAGGACGTGATGCAGGAGGCGC, the sensor-assay potency score (higher = more potent) is -1.09.
Consider TACGTGAGGACCATGGACCGGC, for which the sensor-assay potency score (higher = more potent) came out at 0.148.
On the same count and under the same terms, with TACTGGTCGGCTGTCACCCATA the figure was -1.44; with TTGGTGAACAGGTAGTCCATGT, -0.409.
The same measure, in the same setting: with TAGCTGTCGATGGCGTGGCCGA the figure was -1.49; with TAGCAGGCCCACCACAACTGGA, -1.8; with ATGGCTATCAGCATGACCGGGA, -0.114.

A further experiment concerns the target UQCRQ. The experiment is described as above. Particulars: shRNA.
In turn, ATAAAACACTACAAACTGCGGC yielded a sensor-assay potency score (higher = more potent) of 0.284.
On the same count and under the same terms, then TGCTCGAACGGTGACAAGCTGT, with -0.735.
TATTGTGTCTTTGAGACACTAC returned a sensor-assay potency score (higher = more potent) of -0.42.
Still for that read-out and setting: with TTCTTCCTCTTGGATCTCTCGA the figure was -0.853; with TAAAACACTACAAACTGCGGCA, 0.151; with TGTAGCTGATCACATGCCGCAT, -0.74.
On the same count and under the same terms, with AACGGTGACAAGCTGTAGCTGA the figure was 0.0218.
On the same count and under the same terms, then TCGAACGGTGACAAGCTGTAGC, with -0.337.
Turning to TGGATCTCTCGAACTCTTCAGT, the sensor-assay potency score (higher = more potent) is -0.739.
Sequence TCCTTTAGTGAAGACGTGCGGA displayed a sensor-assay potency score (higher = more potent) of -0.407.
The same measure, in the same setting: then TCGAACTCTTCAGTCCCCCATG, with -1.13.

For another experiment, the target named is USO1. Described as above. As to conditions: shRNA.
TACACGAACAAGCTGTAGCATT displayed a sensor-assay potency score (higher = more potent) of -0.757.
As for TAGGATAGTACAAAGCTGCTGC, the sensor-assay potency score (higher = more potent) was 0.88.
The same measure, in the same setting: then TACCAATACACGAACAAGCTGT, with 0.107; and TTATAGTCTCGGTCTCTCCTTG, with 0.0783.
TAAAATAATTTGTTGCACCTGA: the sensor-assay potency score (higher = more potent) amounted to 0.172.
The same measure, in the same setting: then TATGATATAATCTCTATTGTTC, with -0.231; and TTTCTGATCTTGATCGGCCAAG, with -1.48.
Take TTATCATTGAAATAAATCGAAA: the sensor-assay potency score (higher = more potent) was -1.61.

These data come from the OligoGym collection.
Further: reference of the scale not given here.
